What was measured:
Assay in all cases: PBM binding z-score (relative to random genomic background probes); higher = stronger binding; sequences stand for … in GC…GCGATTGACAGCGTAGAATGAAGG
[1] = test system: PPARg:RXRa DBDmut IVT, anti-RXR (DBD mutation: RXRa K156A/R161A, NR concentration 270 nM, RXRa partner concentration 90 nM)
Method in brief: (§1)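 Antibodies against each partner of ligand-free nuclear receptor dimers (one per run) detected binding on custom Agilent 4×180K protein-binding microarrays after 1 h incubation. The double-stranded probes had 34-nt variable regions carrying direct-repeat seeds, single-nucleotide variants, half-site ablations and random human genomic background sequences. Binding z-scores, from regression-normalized fluorescence, use the random background probes as reference.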

[2] = test system: PPARg:RXRa IVT, anti-PPARg (NR concentration 270 nM, RXRa partner concentration 90 nM)
Method in brief: as §1

[3] = test system: PPARg DBDmut:RXRa IVT, anti-PPARg (DBD mutation: PPARg1 K132A/R137A, NR concentration 270 nM, RXRa partner concentration 90 nM)
Method in brief: as §1

[4] = test system: PPARg DBDmut IVT, anti-PPARg (DBD mutation: PPARg1 K132A/R137A, NR concentration 270 nM)
Method in brief: as §1

[5] = test system: PPARg homodimer (NR concentration 180 nM)
Method in brief: as §1

[6] = test system: PXR:RXRa (NR concentration 270 nM, RXRa partner concentration 90 nM)
Method in brief: as §1

[7] = test system: PXR homodimer (NR concentration 270 nM)
Method in brief: as §1

[8] = test system: RARa:RXR (NR concentration 270 nM, RXRa partner concentration 90 nM)
Method in brief: as §1

[9] = test system: RARa homodimer (NR concentration 270 nM)
Method in brief: as §1

[10] = test system: RARb:RXRa (NR concentration 270 nM, RXRa partner concentration 90 nM)
Method in brief: as §1

[11] = test system: RARb homodimer (NR concentration 270 nM)
Method in brief: as §1

[12] = test system: RARg homodimer (NR concentration 270 nM)
Method in brief: as §1

[13] = test system: RXRa DBDmut IVT, anti-RXR (DBD mutation: RXRa K156A/R161A, NR concentration 90 nM)
Method in brief: as §1

[14] = test system: RXRa homodimer (NR concentration 180 nM)
Method in brief: as §1

[15] = test system: THRa:RXRa (NR concentration 90 nM, RXRa partner concentration 90 nM)
Method in brief: as §1

[16] = test system: THRa homodimer (NR concentration 90 nM)
Method in brief: as §1

[17] = test system: VDR homodimer (NR concentration 270 nM)
Method in brief: as §1

[18] = test system: RARg:RXRa (NR concentration 270 nM, RXRa partner concentration 90 nM)
Method in brief: as §1

[19] = test system: VDR:RXRa (NR concentration 270 nM, RXRa partner concentration 90 nM)
Method in brief: as §1

Sequence	PBM binding z-score [1]	PBM binding z-score [2]	PBM binding z-score [3]	PBM binding z-score [4]	PBM binding z-score [5]	PBM binding z-score [6]	PBM binding z-score [7]	PBM binding z-score [8]	PBM binding z-score [9]	PBM binding z-score [10]	PBM binding z-score [11]	PBM binding z-score [12]	PBM binding z-score [13]	PBM binding z-score [14]	PBM binding z-score [15]	PBM binding z-score [16]	PBM binding z-score [17]	PBM binding z-score [18]	PBM binding z-score [19]
CCTGCTAGGTCAATGGTCAGCTCAAGCAGCTCGC	4.38	4.13	2.6	-0.398	1.12	0.974	-0.482	1.88	-0.428	3.79	3.02	4.32	1.88	1.92	2.23	0.708	0.174	–	–
TTACCGAGGTGAAAGGTCGTTGATGCACGCCTTG	3.24	5.19	0.609	0.681	2.03	4.58	0.0493	6.71	-0.0852	3.11	2.67	1.87	0.775	6.76	3.7	0.983	1.47	–	–
CCTACTGGGCCAATAAGGTCATTGATGCCGATAA	3.88	4.4	-0.359	-0.0114	1.04	3.77	3.17	3.56	0.431	3.17	3.48	2.87	1.09	2.78	4	3.44	2.76	–	–
AGTCAAATTTCATCTAGGTAACGTAAGATATGCT	0.205	2.04	1.11	1.49	0.098	-0.111	-0.176	0.369	0.837	–	-0.24	0.382	0.077	0.184	0.722	0.526	0.0484	-0.128	0.0583
TCTAGTTGGTGACGGAGGTCACACACGACGGGTA	1.77	3.08	0.76	0.756	2.31	3.78	0.917	3.78	0.681	3.36	3.88	3.21	0.917	4.29	3.41	2.23	1.83	–	–
TAGCCTAGGTCATGCGGGCCAGCATAGTGTCGGC	1.81	2.94	0.0937	-0.357	1.08	1.52	-0.642	2.1	-0.53	3.59	2.9	4.27	0.374	3.13	3	0.747	0.502	–	–
CAAACCAGGTCACGAAAGGTCAAAGTCGAATGAC	6.74	7.37	0.599	1.79	6.46	7.33	5.57	8.04	4.58	5.74	5.97	9.05	2.9	–	5.23	3.86	4.47	–	–
TCTCGGAGGACACGAAACGTCAGAGCTCGACATC	1.4	0.0714	-0.35	-0.247	-0.276	-0.408	-0.586	-0.175	-0.713	1.25	0.176	1.27	0.694	0.0278	1.1	0.276	-0.34	–	–
TAGCCTAGGTCATTTGGCCAGTATAGTACGCATC	1.38	2.47	0.221	0.0367	0.566	1.61	-0.0591	2.08	-0.227	3.67	2.59	4.08	1.99	2.73	2.65	0.679	1.27	–	–
CCGACTGGGGCAACGGTTACCATACTCAGTACGA	3.8	3.87	-0.196	-0.486	0.34	-0.591	-0.155	-0.576	-0.579	0.784	0.463	0.749	-0.399	0.0122	-0.149	-0.243	-0.248	–	–
ATCGAAATGTCGTGAGGTGAGTATACAGAAAGGC	-0.876	0.356	1.2	0.426	-0.35	-0.158	-0.418	0.27	-0.172	0.61	0.113	0.683	-0.3	0.0827	1.74	1.16	-0.224	–	–
ATCGAAAGGTCGAAGGAGAGTATACCCACCCGAA	-0.0352	1.35	0.946	0.145	1.41	2.39	0.0516	3.11	0.728	3.62	1.98	3.81	0.774	3.75	1.76	-0.242	0.458	–	–
ACTCGGAGGACAAAGGTCACAGCTACGCCAGTGA	1.61	4.71	0.569	-0.0483	5.62	5.5	0.867	6.75	3.36	5.12	5.26	6.99	1.55	–	4.23	1.62	2.46	–	–
CCTTACGGGTCACTCCAGGTTCTAGCATCGGAGT	2.92	3.24	0.0574	-0.343	1.37	3.13	-0.323	3.39	0.55	3.63	2.64	4.07	1.4	4.18	4.32	0.0825	1.07	–	–
CGAACTAGGTCAGAACAGGACAGTTAAGGATGAT	7	7.32	3.55	1.83	1.49	1.15	0.458	1.41	0.874	–	2.09	3.49	0.671	1.3	3.48	0.637	0.142	2.45	1.02
TGTCAAAGCTCAAAGGTAACGTAAGTATCCACAC	-0.538	0.996	0.525	0.434	-0.0175	0.078	-0.43	0.683	-0.12	0.692	0.284	0.498	-1	0.764	1.25	-0.706	-0.613	–	–
GCTCGGAGGACAAGGTCAGGGCTTTGTCCGTAGA	-0.354	1.3	-0.608	-0.233	0.661	2.03	-0.681	2.71	-0.898	3.83	3.31	4.39	0.229	3.18	3.22	1.75	0.358	–	–

Reference: the supplement of paper PMC6555819
